{
  "source": "PubChem BioAssay AID504332",
  "about": "(National Center for Advancing Translational Sciences (NCATS), 2011)",
  "note": "The whole screen tested about 350,000 compounds, of which about 31,000 (8.9%) were called active. Not shown: some 15% with an inconclusive outcome. The full list was thinned out, with actives kept by preference. Values without a mark were called inactive. Calls come from the whole dose curve; as a rule, active = well fitted inhibition curve with a large enough effect; inconclusive = small, poorly fitted or top-dose-only effect; inactive = no such curve, though single readings can be large or run the other way. % is set by controls: 0 for no effect and ±100 for the full control effect; potency is the fitted concentration of half-maximal effect.",
  "data": [
    {"target": "Histone-lysine N-methyltransferase EHMT2 (Homo sapiens) (UniProt Q96KQ7)", "sequence (Q96KQ7 913-1193 limits assumed)": "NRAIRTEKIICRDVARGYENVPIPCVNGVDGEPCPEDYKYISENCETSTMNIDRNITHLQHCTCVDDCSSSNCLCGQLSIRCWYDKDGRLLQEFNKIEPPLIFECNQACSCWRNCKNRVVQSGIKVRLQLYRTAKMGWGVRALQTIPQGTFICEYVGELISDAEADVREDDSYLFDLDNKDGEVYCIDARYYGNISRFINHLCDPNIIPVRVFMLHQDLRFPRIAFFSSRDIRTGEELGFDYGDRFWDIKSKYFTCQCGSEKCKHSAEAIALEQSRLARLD", "experiment": "qHTS Assay for Inhibitors of Histone Lysine Methyltransferase G9a; note: nearly all actives have a fitted effect of over 75% in size", "settings": "G9a H3K9 monomethylation, AlphaScreen, 2 h; series mostly up to 59 µM; activity, negative = inhibition: at the top concentration", "method_in_brief": "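G9a (20 nM) preincubated 15 min RT with compounds, then 500 nM biotinylated H3K9 peptide and 20 uM SAM added; 2 h RT reaction. Monomethyl-H3K9 product detected by AlphaScreen with anti-H3K9me1 antibody, streptavidin donor and anti-rabbit IgG acceptor beads.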", "values": [
      {"smiles": "CCOC(=O)c1c(NC(=O)COc2cc(C)ccc2C(C)C)sc(C)c1C", "Potency": "1.78 µM (active)"},
      {"smiles": "CN(C)NC(=O)C(NC(=O)c1ccc(N)cc1)C12CC3CC(CC(C3)C1)C2", "note": "(centres undefined)", "Potency": "44.7 µM (active)"},
      {"smiles": "O=C(C1Cc2ccccc2CN1C(=O)c1ccco1)N1CCN(c2ccccc2)CC1", "note": "(centres undefined)", "activity, negative = inhibition": "-27.1%"},
      {"smiles": "O=S(=O)(c1ccc(Br)cc1)N1CCC(c2nc3ccccc3[nH]2)CC1", "Potency": "70.8 µM (active)"},
      {"smiles": "CC1CCc2[nH]c3ccc(C(=O)N(C)CC(=O)Nc4cccc(F)c4)cc3c2C1", "note": "(centres undefined)", "Potency": "44.7 µM (active)"},
      {"smiles": "O=C(N/N=C/c1ccc(Br)o1)c1cncc(Br)c1", "activity, negative = inhibition": "-6.67%"},
      {"smiles": "CCOc1ccc(CCNC(=O)c2ccc3c(c2)sc2nc(-c4ccc(F)cc4)cn23)cc1OCC", "activity, negative = inhibition": "1.74%"},
      {"smiles": "Cn1cnc([N+](=O)[O-])c1Sc1ccccc1", "activity, negative = inhibition": "14.3%"},
      {"smiles": "CCCCNC(=O)c1cn(CC)c2cc(N3CCN(C(=O)c4ccco4)CC3)c(F)cc2c1=O", "activity, negative = inhibition": "-11.5% [at 102 µM]"},
      {"smiles": "Cc1csc(NC(=O)C2CCN(S(=O)(=O)c3ccccc3)CC2)n1", "activity, negative = inhibition": "-7.29% [at 102 µM]"},
      {"smiles": "O=S(=O)(NCc1ccccc1Br)c1ccccc1Br", "activity, negative = inhibition": "7.86% [at 2.33 µM]"},
      {"smiles": "CCOc1ccc(C(=O)CCC(=O)NC2=NCCS2)cc1", "activity, negative = inhibition": "2.24% [at 0.501 µM]"},
      {"smiles": "O=S(=O)(c1ccc(Cl)cc1)c1nc(-c2ccco2)oc1N1CCCCC1", "activity, negative = inhibition": "32.5% [at 12.7 µM]"},
      {"smiles": "COc1ccc(CCn2c(-c3ccco3)nc3nc4ccccc4nc32)cc1OC", "activity, negative = inhibition": "-36.8% [at 12.7 µM]"},
      {"smiles": "Cc1ccc(C)c(NC(=O)CCC(=O)NNC(=O)c2cccs2)c1", "activity, negative = inhibition": "35.9%"},
      {"smiles": "Cc1cccc(Nc2cc(C)nc(-n3nc(C)cc3C)n2)c1", "activity, negative = inhibition": "7.07%"},
      {"smiles": "O=C(Nc1ccc(C(=O)OCc2cc(=O)n3nc(C4CC4)sc3n2)cc1)c1ccc(F)cc1", "activity, negative = inhibition": "7.88% [at 12.7 µM]"},
      {"smiles": "COc1ccccc1CN1CC2(CCN(S(=O)(=O)c3ccccc3)CC2)C1", "activity, negative = inhibition": "8.67% [at 12.7 µM]"},
      {"smiles": "CCCN(CCC)C(=O)C1CCCN(c2ncnc3c2nc2n3CCCCC2)C1", "note": "(centres undefined)", "activity, negative = inhibition": "4.45%"},
      {"smiles": "Cc1oc2c(c1C(=O)Nc1ccc(F)c(F)c1)C1=NCCN1C=N2", "activity, negative = inhibition": "6.48%"},
      {"smiles": "CCCN(CCC)c1nc2c(C)cccn2c(=O)c1/C=C1/SC(=S)N(Cc2ccco2)C1=O", "Potency": "39.8 µM (active)"},
      {"smiles": "O=C(c1ccccc1)N1CCN(c2ccc([N+](=O)[O-])c(NCc3ccco3)c2)CC1", "activity, negative = inhibition": "44.5% [at 0.501 µM]"},
      {"smiles": "CCOC(=O)c1c(S(=O)(=O)N2CCCC(C(=O)NCc3cccc(C)c3)C2)c(C)n(C)c1C", "note": "(centres undefined)", "activity, negative = inhibition": "5.95%"},
      {"smiles": "CCOC(=O)c1cc(-c2ccccc2)n(CCC(=O)Nc2ccccc2CC)c1C", "activity, negative = inhibition": "-12%"},
      {"smiles": "Cc1cccc(N=C2NC(=O)/C(=C/c3cn(C)c4ccccc34)S2)c1", "Potency": "79.4 µM (active)"},
      {"smiles": "CC(=O)c1c(C)[nH]c(C(=O)OCC(=O)Nc2cc(S(=O)(=O)N3CCCCC3)ccc2C)c1C", "activity, negative = inhibition": "-1.48%"},
      {"smiles": "Cc1ccc(C(=O)CN2C(=O)NC3(CCc4ccccc43)C2=O)c(C)c1", "note": "(centres undefined)", "activity, negative = inhibition": "3.17% [at 102 µM]"},
      {"smiles": "Cc1[nH][nH]c(=O)c1N=Nc1ccccc1", "Potency": "50.1 µM (active)"},
      {"smiles": "COc1cccc(CNCc2ccc3c(c2)OCO3)c1", "Potency": "22.4 µM (active)"},
      {"smiles": "CCc1ccc(/C=C2\\SC(N3CCOCC3)=NC2=O)cc1", "Potency": "50.1 µM (active)"},
      {"smiles": "Cc1cccc(NC(=O)Cn2c(=O)n(CCC(C)C)c(=O)c3cccnc32)c1", "activity, negative = inhibition": "-1.53%"},
      {"smiles": "CCc1ccccc1NC(=O)Cn1c(=O)n(-c2cccc(C)c2)c(=O)c2c1c1cc(OC)ccc1n2C", "activity, negative = inhibition": "0.155%"},
      {"smiles": "Cc1ccc(Cl)c(OCC(=O)N2CCc3ccccc3C2)c1", "activity, negative = inhibition": "4.26% [at 102 µM]"},
      {"smiles": "CC(=O)NC(c1cccs1)c1cc(Br)c2cccnc2c1O", "note": "(centres undefined)", "activity, negative = inhibition": "7.81% [at 12.7 µM]"},
      {"smiles": "CCc1ccccc1NC(=O)CSc1nnc(-c2ccccc2)c(-c2ccccc2)n1", "activity, negative = inhibition": "-39.3%"},
      {"smiles": "CCC(=O)Nc1cccc(NC(=O)CSc2nnc(-c3ccc(NS(C)(=O)=O)cc3)n2C)c1", "activity, negative = inhibition": "-1.1%"},
      {"smiles": "CCCCOC(=O)/C(C#N)=C/c1ccc(-c2cccc(C(F)(F)F)c2)o1", "activity, negative = inhibition": "-1.47%"},
      {"smiles": "Cc1ccc2c(=O)c(C(=O)c3ccc(Cl)cc3)cn(CC(=O)NC3CCCCC3)c2n1", "activity, negative = inhibition": "1.24%"},
      {"smiles": "COC(=O)C1=C(C)N(C)C(=O)NC1c1ccc([N+](=O)[O-])o1", "note": "(centres undefined)", "activity, negative = inhibition": "-2.67% [at 102 µM]"},
      {"smiles": "O=C(Nc1ccccc1)C1CCN(C(=O)c2ccc(Br)cc2)CC1", "activity, negative = inhibition": "-4.25% [at 102 µM]"},
      {"smiles": "CCN(CCCNC(=O)c1c(C)oc2ncn(CC(C)C)c(=O)c12)Cc1ccccc1", "activity, negative = inhibition": "-2.01%"},
      {"smiles": "O=C(O)c1cc(S(=O)(=O)N(Cc2ccccc2)c2ccccc2)ccc1Cl", "activity, negative = inhibition": "-15% [at 102 µM]"},
      {"smiles": "CCc1ccc2oc(-c3ccc(C)c(NC(=O)/C=C/c4ccco4)c3)nc2c1", "activity, negative = inhibition": "-28.5%"},
      {"smiles": "COc1cc(OC)c(C(=O)NCc2ccc3c(c2)OCO3)cc1OC", "activity, negative = inhibition": "-3.02%"},
      {"smiles": "Cn1c(CNc2nc(-c3ccccc3)cs2)nnc1SCC(=O)c1ccccc1", "Potency": "39.8 µM (active)"},
      {"smiles": "CC1=C(C(N)=O)C(c2ccc3c(c2)OCO3)n2nc(-c3cccc(C)c3)nc2N1", "note": "(centres undefined)", "Potency": "0.355 µM (active)"},
      {"smiles": "COc1cccc(-n2c(SCC(=O)c3c[nH]c4ccccc34)nc3ccccc3c2=O)c1", "activity, negative = inhibition": "11.3%"},
      {"smiles": "CC(C)CNC(=O)COC(=O)/C=C/c1ccco1", "activity, negative = inhibition": "20%"},
      {"smiles": "CCCCn1c(N)c(N(CC)C(=O)/C=C/c2ccco2)c(=O)[nH]c1=O", "activity, negative = inhibition": "-6.99%"}
    ]}
  ]
}
